Screens deposited in PubChem BioAssay by several laboratories.
p97 ATPase inh: blocks human p97 ATPase activity; P55072; recombinant p97 ATPase, Kinase-Glo ATP luminescence, 3 h; inhibition, % at 8 µM; hit rate 0.42% among 220,000; in the data active = inhibition above about 15%;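 also: 0% = DMSO vehicle and 100% = wells lacking enzyme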
HDAC3 inh: inhibitors of human histone deacetylase 3. inhibition, % at 8.3 µM. hit rate 0.15% among 320,000. recombinant HDAC3, fluorogenic peptide/trypsin coupled, fluorescence; in the data active = inhibition above about 26%, passing the limit was not always enough
Target sequence (O15379 whole entry, looked up): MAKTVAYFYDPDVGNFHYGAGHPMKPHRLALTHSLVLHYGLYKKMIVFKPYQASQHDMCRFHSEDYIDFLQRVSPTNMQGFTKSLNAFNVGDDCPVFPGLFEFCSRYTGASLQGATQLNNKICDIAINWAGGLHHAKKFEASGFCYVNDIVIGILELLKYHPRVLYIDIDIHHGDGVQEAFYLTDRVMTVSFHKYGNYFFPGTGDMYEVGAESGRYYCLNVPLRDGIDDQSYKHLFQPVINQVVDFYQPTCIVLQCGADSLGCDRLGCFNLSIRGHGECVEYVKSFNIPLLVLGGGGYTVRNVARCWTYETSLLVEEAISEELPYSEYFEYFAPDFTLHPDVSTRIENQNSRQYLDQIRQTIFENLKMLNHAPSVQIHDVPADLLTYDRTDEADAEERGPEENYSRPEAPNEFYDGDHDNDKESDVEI
PfM18AAP inh-1: PfM18AAP enzyme inhibition. hit rate 1.2% among 290,000. recombinant PfM18AAP, H-Glu-NHMec fluorogenic cleavage. inhibition, % at 7.35 µM;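 active = inhibition above the campaign mean inhibition over all tested compounds plus 3 SD, cut at about 28% in these data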;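 also: 0% = plate median of test compound wells and 100% = 2 mM ZnCl2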
PHOSPHO1 block: inhibitors of human PHOSPHO1 phosphatase | recombinant PHOSPHO1, absorbance phosphatase assay | Q8TCT1 | inhibition, % at 13.3 µM | hit rate 1.1% among 290,000; in the data active = inhibition above about 60%
G6PDH counter: L. mesenteroides G6PDH inhibition counter-screen; Purified L. mesenteroides G6PDH, diaphorase/resazurin coupled fluorescence, 45 min; inhibition, % at 5 µM; hit rate 0.12% among 200,000; AID 1020; in the data active = inhibition above about 50%
SUMO HTRF inh: inhibitors of human SUMOylation (UBC9); P63279; HTRF SUMOylation assay, SAE1/SAE2 + UBC9, in vitro; inhibition, % at 35 µM; hit rate 0.36% among 290,000; in the data active = inhibition above about 50%, passing the limit was not always enough
PfM18AAP inh-2: PfM18AAP inhibition, confirmation; shares compounds with PfM18AAP inh-1; recombinant PfM18AAP, H-Glu-NHMec fluorogenic cleavage; inhibition, % at 7.35 µM; hit rate 28% among 2,400;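 active = mean inhibition over replicate wells above the hit cutoff set for the earlier primary screen, cut at about 29% in these data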;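 also: 0% = median of test compound wells and 100% = 2 mM ZnCl2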
CTSL1 confirm: counter-screen for PFM18AAP inhibitors: confirmation of human cathepsin L inhibitors | shares compounds with PfM18AAP inh-1 | purified cathepsin L1, Z-Leu-Arg-MCA fluorescence | inhibition, % at 5.96 µM | 2,400 tested, under 10 active | AID 2178;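 active = average inhibition across replicates above the hit cutoff set in the earlier primary screen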;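 also: 0% = median of test compound wells and 100% = Z-Phe-Ala-diazomethylketone 1 µM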
Active calls of the source: *; ? = inconclusive; nt = not tested or not shown. An excerpt weighted towards active compounds, which were near 2.5% of everything screened.

SMILES | p97 ATPase inh | HDAC3 inh | PfM18AAP inh-1 | PHOSPHO1 block | G6PDH counter | SUMO HTRF inh | PfM18AAP inh-2 | CTSL1 confirm
O=C(COc1cccc(C(F)(F)F)c1)N1CCN(c2ccccc2O)CC1 | -2 | 7 | 1 | 35 | 8 | -29 | nt | nt
COc1ccc2c(c1)c1c(n2C)[C@@H]2CC=C(CO)[C@@H](C1)N2C | nt | -2 | nt | nt | nt | nt | nt | nt
S=C(NCCCN1CCOCC1)NCCCN1CCOCC1 | -6 | 2 | 39* | 46 | -3 | -2 | 1 | 1
COc1ccc2c(-c3ccccc3)cc(N3CCOCC3)nc2c1 | 1 | -24 | 50* | -25 | 0 | -10 | -44 | 6
C=C(C)c1cccc(C(C)(C)NC(=O)NNC(=O)c2ccccc2O)c1 | nt | -5 | 40* | 35 | nt | -5 | -10 | 0
CC(=O)Oc1ccc(C(=O)NC(C)CCc2ccccc2)cc1 (centres undefined) | nt | -15 | -11 | 14 | nt | 4 | nt | nt
COc1ccc(/C=N/N2C(=O)c3ccccc3C2=O)cc1 | 6 | -4 | -2 | -17 | 12 | -2 | nt | nt
CCOC(=O)Cn1nc(NC(=O)COc2ccc(F)cc2)cc1C | nt | -1 | -2 | nt | nt | -13 | nt | nt
CSc1ccc(C2Nc3cccc4cccc(c34)N2)cc1 | nt | -6 | 26 | 14 | nt | 33 | nt | nt
CN1/C(=C\C(=O)CSc2nnc(NCc3ccccc3)s2)C(C)(C)c2ccccc21 | -8 | 2 | 7 | 0 | -7 | -32 | nt | nt
Cc1ccc(O)c(C=Nc2cc(C)ccc2O)c1 | 8 | nt | 32* | 12 | 7 | 18 | 37* | -2
COc1cccc2sc3ccc(NCCC4CCCN4C)cc3c(=O)c12 (centres undefined) | nt | -4 | 33* | 20 | nt | 14 | -45 | -2
CCOC(=O)c1c(C2COc3ccccc3O2)csc1NC(=O)c1ccccc1 (centres undefined) | 2 | 0 | -9 | 6 | 0 | 19 | nt | nt
Cc1csc(N)n1 | 4 | 1 | -1 | 6 | 7 | -19 | nt | nt
COc1ccc(C(=O)CSc2nn3c(=O)c(C(C)(C)C)nnc3s2)cc1 | 0 | 0 | -5 | -7 | 6 | 20 | nt | nt
CCOC(=O)c1cnc2c(C(=O)OC)cccc2c1NCc1ccco1 | -5 | -8 | 41* | 7 | -23 | 5 | -30 | 4
O=C(C/C=N\OCc1ccc([N+](=O)[O-])cc1)Nc1ccccc1 | 0 | 0 | 33* | 12 | 12 | -6 | -33 | -1
COc1ccc(C(C)=O)cc1CSc1nc2ccccc2c(=O)n1-c1ccccc1 | -7 | 1 | -4 | 8 | -7 | 1 | nt | nt
Cc1ccc(Nc2nc(-c3ccc(O)c(O)c3)cs2)nc1 | 14 | nt | 63* | 20 | 24 | 8 | 43* | 2
CC1(C)CC(=O)C=C(Nc2ccc(C(=O)O)cc2)C1 | 5 | ? | 2 | 3 | 3 | 23 | nt | nt
CCc1ccc(-c2cc(C(=O)Nn3cnnc3)c3ccccc3n2)cc1 | -23 | 0 | 43* | 51 | 8 | 11 | 46* | -1
CCN(CC)c1ccc([C@H]2[C@@H]3CCCC[C@]3(O)CCN2CC(=O)NCc2ccco2)cc1 | 1 | 1 | 23 | 58 | nt | 14 | nt | nt
CC(C(=O)NCCc1ccc(Cl)cc1)n1c(=O)c2cccn2c2cccnc21 (centres undefined) | nt | 3 | -9 | 8 | nt | 13 | nt | nt
CN(C(=O)c1ccc2c(c1)OCCO2)c1c(N)n(Cc2ccccc2)c(=O)[nH]c1=O | nt | 15 | nt | nt | nt | nt | nt | nt
CN(CC(=O)Nc1n[nH]c(=S)s1)S(=O)(=O)c1cccc2cccnc12 | nt | 4 | 51* | 60* | nt | -3 | 21 | 0
SMILES | p97 ATPase inh | HDAC3 inh | PfM18AAP inh-1 | PHOSPHO1 block | G6PDH counter | SUMO HTRF inh | PfM18AAP inh-2 | CTSL1 confirm
O=C(NNC(=S)Nc1ccc(F)cc1)c1cccc([N+](=O)[O-])c1 | 7 | 0 | 9 | -50 | nt | 7 | nt | nt
CCOC(=O)C1CCCN(Cc2nc(CC3CC3)no2)C1 (centres undefined) | -3 | -4 | 4 | 22 | nt | -19 | nt | nt
CC1=C(C(=O)O)N2C(=O)C(NC(=O)c3ccccc3Cl)C2SC1 (centres undefined) | nt | 2 | 34* | 11 | nt | 20 | -7 | -1
O=C(CN1CCN(c2ccc(O)cc2)CC1)Nc1cc(S(=O)(=O)N2CCCC2)ccc1Cl | 4 | 7 | 36* | 1 | 6 | 0 | -14 | -3
Cc1ncc(CO)c(/C=N/NC(=O)c2ccccc2Br)c1O | 6 | -24 | 35* | -4 | -26 | 12 | -14 | 4
Cc1cc(NC(=O)CSc2nnc(-c3ccco3)o2)no1 | -6 | 4 | 47* | -9 | -16 | -16 | -19 | -2
CCOC(=O)c1oc2c(O)c(O)ccc2c(=O)c1-c1nncn1-c1ccccc1 | 4 | 4 | 46* | 22 | 10 | -30 | 26 | 5
